Bioassay records from PubChem BioAssay.
Pf growth 96h: P. falciparum growth inhibition at 96 hour, primary screen for plastid delayed-death inhibitors. Potency, µM (top dose mostly 28.7 µM), for inactives: at the top dose activity change, negative = inhibition, usual class: inhibitors. 320,000 tested, 6.9% active. P. falciparum luciferase reporter growth, 96 h; further: potency means the concentration at half of the fitted maximal effect; on the % scale 0 is the no-effect control and ±100 the full control effect
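96 h incubation, 37 C, 5% CO2, of luciferase-reporter P. falciparum-infected RBCs (2% hematocrit, 0.05% parasitemia final) with test compounds; endpoint luminescence.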
Pf growth 48h: P. falciparum growth inhibition at 48 hours (one generation); 310,000 tested, 5.9% active; AID 504832; P. falciparum luciferase growth in erythrocytes, 48 h; Potency, µM (titrated, usually from 28.7 µM), for the others: top-dose activity change, negative = inhibition, actives largely listed as inhibitors; further: potency means the concentration at half of the fitted maximal effect; on the % scale 0 is the no-effect control and ±100 the full control effect
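Cell-based growth assay: transgenic P. falciparum expressing firefly luciferase, cultured in red cells within RPMI 1640 containing 0.5% w/v Albumax, 24 mM bicarbonate and gentamycin. A drop in luciferase activity indicates inhibition.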
Shiga toxin inh: inhibitors of Shiga toxin in Vero cells; 290,000 tested, 9.2% active; Vero cells, Shiga toxin protein synthesis inhibition reporter; inhibition, % at 38.7 µM; in the data active means inhibition mostly above about 28%, no sharp cut-off; inactive means mostly below about 43%; further: 0% is about no effect
Cycloheximide cs: affects cycloheximide protein synthesis inhibition readout, counter-screen. cell reporter, cycloheximide protein synthesis inhibition counterscreen. max response, %. 300,000 tested, 12% active; in the data active means max response mostly above about 13%, no sharp cut-off; inactive means mostly below about 14%; further: read at 38.3 µM for the half of the compounds with a filed dose; 0% is about no effect
NS1 function inh: inhibitors of influenza NS1 protein function; AID 2326; 270,000 tested, 0.4% active; Potency, µM (titrated, usually from 46.1 µM), inactives show at the highest dose activity, positive = more growth; calls by dose curve; further: potency means the concentration at half of the fitted maximal effect; actives are rising curves; nearly all actives have a fitted effect of over 50% in size
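S. cerevisiae expressing influenza A NS1, grown in glucose, washed, then diluted 1:100 into pH 6.0 -URA galactose medium with 23 nl compound. Growth recovery read as OD600; NS1-free strain serves as control.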
Active calls of the source: *. In the library only some 21% were active in any assay of this set; here they are far more common. Unless noted, the call rests on the fitted dose curve; in most records, active means well fitted inhibition curve with a large enough effect; inconclusive means small, poorly fitted or top-dose-only effect, or another doubt; inactive means no such curve, though single readings can be large or run the other way.

How did COc1cc(/C=C/c2nc3ccccc3c(=O)[nH]2)cc(OC)c1OC do in these assays?
Pf growth 96h: 13%; Pf growth 48h: 33%; Shiga toxin inh: 48; Cycloheximide cs: 28*; NS1 function inh: -1%

What do the screens show for `Cc1ccc2nc(NC(=O)CSCC(=O)OCC(=O)c3ccc(Br)cc3)sc2c1`?
Pf growth 96h: inconclusive; Pf growth 48h: -19%; Shiga toxin inh: 46; Cycloheximide cs: 15*; NS1 function inh: 13%

Results for O=C(O)c1ccc(SSc2ccc(C(=O)O)cn2)nc1 ?
NS1 function inh: -6%

What do the screens show for `COc1ccc(-n2c(Cc3cccn3C)nnc2SCC(=O)Nc2ccccc2)cc1`?
Pf growth 96h: inconclusive; Pf growth 48h: 12µM*; Shiga toxin inh: -3; Cycloheximide cs: -2; NS1 function inh: 6%

How did O=C(OCCN1CCCCC1)c1ccccc1F do in these assays?
Pf growth 96h: inconclusive; Pf growth 48h: -3%; Shiga toxin inh: -2; Cycloheximide cs: -2; NS1 function inh: -1%

Results for CCC(OC(=O)c1ccco1)C(=O)NCc1ccc(OC)cc1 (configuration not stated) ?
Pf growth 96h: 31%; Pf growth 48h: 16%; Shiga toxin inh: -5; Cycloheximide cs: -5; NS1 function inh: -9%

What do the screens show for `NC(=O)c1c(NC(=O)c2ccccc2)sc2c1CCN(Cc1ccccc1)C2`?
Pf growth 96h: 31%; Pf growth 48h: 20%; Shiga toxin inh: 5; Cycloheximide cs: 13*; NS1 function inh: 4%

Results for CNS(=O)(=O)c1cccc(C(=O)OCc2cc(=O)n3cc(Br)ccc3n2)c1 ?
Pf growth 96h: -1%; Pf growth 48h: 32%; Shiga toxin inh: 5; Cycloheximide cs: -1; NS1 function inh: -1%

What do the screens show for `CC(C)(C)C(=O)NC(=S)NNC(=O)c1ccc(Cl)cc1Cl`?
Pf growth 96h: inconclusive; Pf growth 48h: inconclusive; Shiga toxin inh: 30; Cycloheximide cs: 3

Results for O=C(Nc1cccc(S(=O)(=O)N2CCCCC2)c1)C1=NN(c2ccccc2)C(=O)CC1 ?
Pf growth 96h: 6.6µM*; Pf growth 48h: 5.2µM*

How did COc1ccccc1CNC(=O)CN1C(=O)CSc2ccc(S(=O)(=O)N3CCCC3)cc21 do in these assays?
Pf growth 96h: inconclusive; Pf growth 48h: 13µM*; Shiga toxin inh: -2; Cycloheximide cs: 6

How did CCC(C)Sc1nc2c(c(=O)[nH]c(=O)n2C)n1C (configuration not stated) do in these assays?
Pf growth 96h: inconclusive; Pf growth 48h: 0%; Shiga toxin inh: -10; Cycloheximide cs: 1; NS1 function inh: -125%

What do the screens show for `CC(CCc1ccccc1)NC(=O)CN1CCSc2ccccc21` (configuration not stated)?
Pf growth 96h: -1%; Pf growth 48h: inconclusive; Shiga toxin inh: -5; Cycloheximide cs: 5

Results for O=C(CSCc1c(F)cccc1Cl)NCCSCc1ccco1 ?
Pf growth 96h: -15%; Pf growth 48h: 6%; Shiga toxin inh: 4; Cycloheximide cs: 7; NS1 function inh: -7%

Results for C(=Nc1ccc(Nc2ccccc2)cc1)c1ccc2ccccc2c1 ?
Pf growth 96h: 14%; Pf growth 48h: inconclusive; Shiga toxin inh: 10; Cycloheximide cs: 11; NS1 function inh: 5%

How did COCC(C)Nc1ncnc2c1cnn2-c1ccc(Cl)cc1 (configuration not stated) do in these assays?
Shiga toxin inh: 101*; Cycloheximide cs: 33*

What do the screens show for `O=[N+]([O-])c1nn(-c2ccc(Cl)cc2)n(O)c1=NCc1ccccc1Cl`?
Pf growth 96h: 44%; Pf growth 48h: 0%; Shiga toxin inh: 74*; Cycloheximide cs: 35*; NS1 function inh: -2%

What do the screens show for `COc1ccc(C(=O)C[n+]2ccc3c(c2)nc(-c2ccc(OC)cc2OC)n3C)cc1`?
Pf growth 96h: 4.1µM*; Pf growth 48h: 12µM*; Shiga toxin inh: -7; Cycloheximide cs: 2; NS1 function inh: -9%

How did COc1ccccc1NS(=O)(=O)c1cc(N)ccc1N1CCCCC1 do in these assays?
Pf growth 96h: -12%; Pf growth 48h: 15µM*; Shiga toxin inh: -2; Cycloheximide cs: 1; NS1 function inh: 11%

How did CCOC(=O)c1cc([N+](=O)[O-])c([N+](=O)[O-])cc1NC(C)=O do in these assays?
Pf growth 96h: -14%; Pf growth 48h: 0%; Shiga toxin inh: -24; Cycloheximide cs: -8; NS1 function inh: -47%

How did Cc1cc2c3c([nH]c2cc1S(=O)(=O)N1CCC2(CC1)OCCO2)CC(C)(C)CC3=O do in these assays?
Pf growth 96h: inconclusive; Pf growth 48h: 8.3µM*; Shiga toxin inh: -5; Cycloheximide cs: -3; NS1 function inh: 1%

What do the screens show for `C=CCN(c1ccccc1OC)S(=O)(=O)c1cccc(C(=O)NCc2cccs2)c1`?
Pf growth 96h: 12µM*; Pf growth 48h: 12µM*

How did COc1ccc(-c2ccc(C#N)c(SCC(=O)NCc3ccco3)n2)cc1OC do in these assays?
Pf growth 96h: inconclusive; Pf growth 48h: inconclusive; Shiga toxin inh: -6; Cycloheximide cs: 3; NS1 function inh: 3%

How did CC(C)c1ccc(C(=O)NCCCNC(=O)c2cnccn2)cc1 do in these assays?
Pf growth 96h: 2%; Pf growth 48h: 20%; Shiga toxin inh: 3; Cycloheximide cs: 0; NS1 function inh: 9%

What do the screens show for `CCc1nnc(NC(=O)CSc2nc(C)c3c(c2C#N)CCCC3)s1`?
Pf growth 96h: -9%; Pf growth 48h: 81%; Shiga toxin inh: 56*; Cycloheximide cs: 64*; NS1 function inh: -10%

How did COc1ccc(Nc2cc(Cl)nc(N)n2)cc1 do in these assays?
Pf growth 96h: 6%; Pf growth 48h: 73%; Shiga toxin inh: 36; Cycloheximide cs: 29*

Results for Cc1[nH]c2ccccc2c1C1=CCNCC1 ?
Pf growth 96h: -31%; Pf growth 48h: 3.3µM*; Shiga toxin inh: -8; Cycloheximide cs: 12; NS1 function inh: inconclusive

Results for O=C(N/N=C/c1ccc(COc2ccc(Br)cc2)o1)c1ccc2c(c1)OCO2 ?
Pf growth 96h: -2%; Pf growth 48h: 2%; Shiga toxin inh: 26; Cycloheximide cs: 15*; NS1 function inh: 0%

What do the screens show for `CCOC(=O)c1ccc2nc(Nc3nc4ccc(F)cc4s3)sc2c1`?
Pf growth 96h: 24%; Pf growth 48h: 99%; Shiga toxin inh: 147*; Cycloheximide cs: 150*; NS1 function inh: -5%

What do the screens show for `Cc1nc2oc3ccc(F)cc3c(=O)c2cc1C(=O)O`?
Pf growth 96h: 26%; Pf growth 48h: 49%; Shiga toxin inh: 30; Cycloheximide cs: 27*; NS1 function inh: 0%
